# Experimental data: PubChem BioAssay
# Values joined by “and” are separate entries in the source; they are usually repeats but may differ in a detail not shown here. Equal values may be shown once. Records with an inconclusive call do not appear. Active and inactive are the calls of the source. Unless noted, no rule for the calls is given here.
# Tests used:
# [1] = circadian clock period modulators, cell-based, LOPAC library, luminescence reporter (AID 2774); settings: circadian reporter cells, at 7 µM, actives lie on both sides;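 also: values are relative to mean of DMSO wells on each plate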
# [2] = system: Hepatitis C virus NS3 helicase; assay: HCV NS3 helicase inhibitors, primary screen, biochemical, fluorescence polarization, LOPAC1280 library (AID 687035; in the data active = inhibition above about 37%); settings: Purified HCV NS3 helicase, Cy5-dT15 ssDNA binding fluorescence polarization; stronger effect = higher value; concentration not given here
# [3] = Cy5 fluorescence quenching or enhancement artefacts, artefact control for HCV NS3 helicase inhibitor project, biochemical, LOPAC1280 (AID 687037); settings: Cy5-DNA-NS3h complex fluorescence interference counterscreen
# [4] = system: Aerobactin synthetase IucA (Klebsiella pneumoniae, hypervirulent); assay: IucA enzyme inhibition, biochemical, LOPAC library, absorbance readout (AID 1346212); settings: IucA enzyme assay, absorbance (OD) readout; stronger effect = lower value;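 tested at 8 µM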;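 also: 100% = no compound wells and 0% = no enzyme wells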
# [5] = sensitizers of A549 cells to miR-34 induction, primary screen, imaging, A549 dox-inducible miR-34, nuclei and caspase counts (AID 1347080;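 active = compounds whose cell count with miR-34 switched on is under 0.7 times the count with it off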); settings: A549 miR-34 inducible, Hoechst nuclei count, 48 h
# [6] = phospholipid biosynthesis inhibitors in animal cells, primary screen, cell-based, LOPAC library, screen 4 (AID 1347384); settings: phospholipid biosynthesis inhibition screen, at 10 µM
# [7] = viability rescue of complex I mutant cybrids, primary screen, cell-based, galactose medium, ATP luminescence (AID 1645843;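 active = z-score of at least 1.8 in each of two replicates, scored against plate mean and spread of sample wells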;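 also: positive z means more ATP and so rescue of galactose-driven cybrid death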); settings: complex I mutant cybrid cells, 72 h, stronger effect = higher value
# [8] = hESC survival regulators, cell-based (AID 493140); settings: human embryonic stem cell survival screen; stronger effect = higher value;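 also: cells exposed to compounds for four days before counting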
# [9] = growth inhibition of DIPG glioma cells, dose response, cell-based, SU-DIPG-IV, MIPE4.0, CellTiter-Glo, qHTS (AID 1347063; cut-off not given, nearly all actives have AC50 up to about 30 µM;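 also: compound exposure lasted 48 hours before the viability readout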); settings: SU-DIPG-IV viability, CellTiter-Glo ATP luminescence
# [10] = growth inhibition of DIPG glioma cells, dose response, cell-based, SU-DIPG-XVII, MIPE5.0, CellTiter-Glo, qHTS (AID 1347060; cut-off not given, nearly all actives have AC50 up to about 26 µM;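 also: cells exposed to compound for 48 hours before viability readout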); settings: SU-DIPG-XVII viability, CellTiter-Glo ATP luminescence
# [11] = growth inhibition of DIPG glioma cells, dose response, cell-based, SU-DIPG-XIII, MIPE4.0, CellTiter-Glo, qHTS (AID 1347061; cut-off not given, nearly all actives have AC50 up to about 37 µM;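 also: cells exposed to compound for 48 hours before readout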); settings: SU-DIPG-XIII viability, CellTiter-Glo ATP luminescence
# [12] = viability loss in pontine glioma line – cell-based, SU-DIPG-XXV, MIPE5.0, CellTiter-Glo, qHTS, dose response (AID 1347065; cut-off not given, nearly all actives have AC50 up to about 26 µM;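 also: cells exposed to compound for 48 hours before ATP readout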); settings: CellTiter-Glo ATP luminescence
# [13] = SU-DIPG-VI glioma cell viability, MIPE4.0 library, CellTiter-Glo luminescence, qHTS (AID 1347066; cut-off not given, nearly all actives have AC50 up to about 30 µM;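 also: cells exposed to compound for 48 hours before readout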); settings: CellTiter-Glo ATP luminescence
# [14] = JHH-DIPG-1 glioma cell viability, MIPE5.0 library, CellTiter-Glo luminescence, qHTS (AID 1347067; cut-off not given, nearly all actives have AC50 up to about 26 µM;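 also: cells exposed to compound for 48 hours before readout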); settings: JHH-DIPG-1 glioma viability, CellTiter-Glo ATP luminescence
# [15] = inhibitors of Cryptococcus chitosan production, flow cytometry, Cibacron Brilliant Red staining (AID 1347148); settings: Cryptococcus neoformans chitosan, stronger effect = lower value; at 10 µM unless noted;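 also: compound exposure lasted three days at 37 degrees C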
# [16] = survival rescue of mitochondrial mutant cells in low glucose, primary screen, MELAS cybrids, Rieske KO mouse fibroblasts, CellTiter-Glo (AID 1508586;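 active = mean z-score across replicates of 1.96 or higher in either the MELAS or the Rieske mutant cell line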;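 also: z relative to plate mean and SD of compound and empty wells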)
# [17] = growth inhibition of DIPG glioma cells, dose response, cell-based, JHH-DIPG-1, MIPE4.0, CellTiter-Glo, qHTS (AID 1347062; cut-off not given, nearly all actives have AC50 up to about 27 µM;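 also: cells exposed to compound for two days before readout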); settings: JHH-DIPG-1 viability, CellTiter-Glo ATP luminescence
# [18] = growth inhibition of DIPG glioma cells, dose response, cell-based, SU-DIPG-XIII, MIPE5.0, CellTiter-Glo, qHTS (AID 1347064; cut-off not given, nearly all actives have AC50 up to about 23 µM;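 also: cells exposed to compound for 48 hours before the viability read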); settings: SU-DIPG-XIII viability, CellTiter-Glo ATP luminescence
# [19] = SU-DIPG-XXV glioma cell viability, MIPE5.0 library, qHTS (AID 1347068; cut-off not given, nearly all actives have IC50 up to about 30 µM;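 also: cells exposed to compound for 48 hours before viability readout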)
# [20] = measured here: relative caspase fold change +Dox/-Dox
# [21] = measured here: total cells with miR-34 induction, stronger effect = lower value
# [22] = measured here: total cells without miR-34 induction
structure (smiles),measurement,setting,value
CP(=O)(O)C1=CCNCC1,period change,[1],0.005 h (inactive)
same,inhibition,[2],-5% (inactive)
same,fluorescence ratio (interference),[3],1 (inactive)
same,remaining activity,[4],95.4% (inactive)
same,fold change,[5]; stronger effect = lower value,0.981 (inactive)
same,fold change,[5]; [20],1.49
same,cell count,[5]; [21],9760
same,cell count,[5]; [22],9940
same,outcome,[6],inactive
same,z-score,[7],0.2 (inactive)
NC(Cc1cc(O)c(O)cc1O)C(=O)O (configuration not stated),period change,[1],0.12 h (inactive)
same,inhibition,[2],22% (inactive)
same,fluorescence ratio (interference),[3],0.9 (inactive)
same,remaining activity,[4],96.6% (inactive)
same,fold change,[5]; stronger effect = lower value,1.05 (inactive)
same,fold change,[5]; [20],0.814
same,cell count,[5]; [21],9010
same,cell count,[5]; [22],8570
same,outcome,[6],inactive
same,z-score,[7],-0.345 (inactive)
Cc1c(C(=O)c2cccc3ccccc23)c2cccc3c2n1[C@H](CN1CCOCC1)CO3,period change,[1],-0.065 h (inactive)
same,survival,[8],106 (inactive)
same,inhibition,[2],-8% (inactive)
same,fluorescence ratio (interference),[3],1 (inactive)
same,remaining activity,[4],99.8% (inactive)
same,AC50,[9],9.35 µM (active)
same,fold change,[5]; stronger effect = lower value,0.941 (inactive) and 0.94 (inactive)
same,fold change,[5]; [20],1.39 and 1.17
same,cell count,[5]; [21],5730 and 5540
same,cell count,[5]; [22],6090 and 5900
CCCn1c(C)c(C(=O)c2cccc3ccccc23)c2ccccc21,remaining activity,[4],107% (inactive)
same,fold change,[5]; stronger effect = lower value,0.889 (inactive)
same,fold change,[5]; [20],1.38
same,cell count,[5]; [21],5580
same,cell count,[5]; [22],6280
CC(C)NC(C)Cc1ccc(I)cc1 (configuration not stated),period change,[1],0.04 h (inactive)
same,inhibition,[2],-1% (inactive)
same,fluorescence ratio (interference),[3],1 (inactive)
same,remaining activity,[4],108% (inactive)
same,fold change,[5]; stronger effect = lower value,1.08 (inactive)
same,fold change,[5]; [20],0.905
same,cell count,[5]; [21],10800
same,cell count,[5]; [22],10000
same,outcome,[6],inactive
same,z-score,[7],-0.22 (inactive)
CCCN1CCC[C@H](c2cccc(O)c2)C1,period change,[1],-0.035 h (inactive)
same,inhibition,[2],-3% (inactive)
same,fluorescence ratio (interference),[3],1 (inactive)
same,remaining activity,[4],98.7% (inactive)
same,fold change,[5]; stronger effect = lower value,1 (inactive)
same,fold change,[5]; [20],1.94
same,cell count,[5]; [21],9710
same,cell count,[5]; [22],9700
same,outcome,[6],inactive
same,z-score,[7],0.32 (inactive)
COC[C@H]1OC(=O)c2coc3c2[C@@]1(C)C1=C(C3=O)C2CCC(=O)[C@@]2(C)C[C@H]1OC(C)=O (some centres not stated),period change,[1],-0.52 h (inactive)
same,survival,[8],37.8 (inactive)
same,inhibition,[2],-1% (inactive)
same,fluorescence ratio (interference),[3],1 (inactive)
same,remaining activity,[4],109% (inactive)
same,AC50,[10],5.25 µM (active)
same,AC50,[11],23.5 µM (active)
same,AC50,[9],3.72 µM (active)
same,AC50,[12],2.63 µM (active)
same,AC50,[13],18.7 µM (active)
same,AC50,[14],4.17 µM (active)
same,fold change,[5]; stronger effect = lower value,1.01 (inactive)
same,fold change,[5]; [20],1.88
same,cell count,[5]; [21],3350
same,cell count,[5]; [22],3320
same,outcome,[6],inactive
same,z-score,[7],0.165 (inactive)
CN1[C@@H]2CC[C@H]1CC(OC(=O)[C@H](CO)c1ccccc1)C2 (some centres not stated),remaining activity,[4],107% (inactive)
O=C(O)C1CCNCC1,remaining activity,[4],111% (inactive)
Clc1cnc(Oc2ccc(Oc3ncc(Cl)cc3Cl)cc2)c(Cl)c1,period change,[1],0 h (inactive)
same,inhibition,[2],-3% (inactive)
same,fluorescence ratio (interference),[3],1 (inactive)
same,remaining activity,[4],94.8% (inactive)
same,fold change,[5]; stronger effect = lower value,0.984 (inactive)
same,fold change,[5]; [20],1.88
same,cell count,[5]; [21],9890
same,cell count,[5]; [22],10000
same,outcome,[6],inactive
same,z-score,[7],1.21 (inactive)
Ic1ccccc1CNC1C2CCN(CC2)C1C(c1ccccc1)c1ccccc1 (configuration not stated),period change,[1],0.145 h (inactive)
same,inhibition,[2],-8% (inactive)
same,fluorescence ratio (interference),[3],0.9 (inactive)
same,remaining activity,[4],98.2% (inactive)
same,fold change,[5]; stronger effect = lower value,0.485 (active)
same,fold change,[5]; [20],0.281
same,cell count,[5]; [21],329
same,cell count,[5]; [22],679
same,outcome,[6],inactive
same,z-score,[7],-1.29 (inactive)
CC(C)(C)c1cc(C=C(C#N)C#N)cc(C(C)(C)C)c1O,period change,[1],1.05 h (inactive)
same,survival,[8],76 (inactive)
same,inhibition,[2],0% (inactive)
same,fluorescence ratio (interference),[3],1 (inactive)
same,remaining activity,[4],101% (inactive)
same,fold change,[5]; stronger effect = lower value,1.14 (inactive) and 1.05 (inactive) and 0.984 (inactive)
same,fold change,[5]; [20],0.636 and 2.12 and 0.899
same,cell count,[5]; [21],1430 and 1570 and 1940
same,cell count,[5]; [22],1250 and 1490 and 1970
same,fold fluorescence,[15],9.17 [at 177.1 µM] (inactive)
same,outcome,[6],active
same,z-score,"[16]; MELAS cybrid survival, CellTiter-Glo 48 h, stronger effect = higher value",0.224 (inactive)
same,z-score,"[16]; Rieske KO mouse fibroblast survival, CellTiter-Glo 72 h",-0.362
same,z-score,[7],-1.27 (inactive)
NC(=O)c1cc(N2CC2)c([N+](=O)[O-])cc1[N+](=O)[O-],period change,[1],-0.165 h (inactive)
same,inhibition,[2],-2% (inactive)
same,fluorescence ratio (interference),[3],1 (inactive)
same,remaining activity,[4],112% (inactive)
same,fold change,[5]; stronger effect = lower value,1.03 (inactive)
same,fold change,[5]; [20],1.9
same,cell count,[5]; [21],4350
same,cell count,[5]; [22],4220
same,outcome,[6],inactive
same,z-score,[7],0.09 (inactive)
C/C=C(/C)C(=O)O[C@H]1C(C)=C2[C@H]([C@@H]1OC(=O)CCCCCCC)[C@@](C)(OC(C)=O)C[C@H](OC(=O)CCC)[C@@]1(O)[C@H]2OC(=O)[C@@]1(C)O,period change,[1],9.62 h (inactive)
same,inhibition,[2],-3% (inactive)
same,fluorescence ratio (interference),[3],1 (inactive)
same,remaining activity,[4],86.6% (inactive)
same,AC50,[10],0.0525 µM (active)
same,AC50,[11],0.59 µM (active)
same,AC50,[17],0.0469 µM (active)
same,AC50,[9],0.00743 µM (active)
same,AC50,[18],0.295 µM (active)
same,AC50,[12],0.0235 µM (active)
same,AC50,[13],0.105 µM (active)
same,IC50,[19],1.32 µM (active)
same,fold change,[5]; stronger effect = lower value,1.93 (inactive) and 1.56 (inactive)
same,fold change,[5]; [20],0.132 and 0.916
same,cell count,[5]; [21],662 and 522
same,cell count,[5]; [22],343 and 336
same,fold fluorescence,[15],5.31 [at 76.8 µM] (inactive)
same,outcome,[6],inactive
same,z-score,[7],-1.38 (inactive)
Nc1ccc(CCN2CCN(c3cccc(C(F)(F)F)c3)CC2)cc1,period change,[1],0.14 h (inactive)
same,inhibition,[2],-3% (inactive)
same,fluorescence ratio (interference),[3],0.9 (inactive)
same,remaining activity,[4],102% (inactive)
same,fold change,[5]; stronger effect = lower value,0.992 (inactive)
same,fold change,[5]; [20],0.858
same,cell count,[5]; [21],8520
same,cell count,[5]; [22],8580
same,outcome,[6],inactive
same,z-score,[7],-0.665 (inactive)
NNC(N)=O,period change,[1],-0.03 h (inactive)
same,inhibition,[2],-3% (inactive)
same,fluorescence ratio (interference),[3],1 (inactive)
same,remaining activity,[4],102% (inactive)
same,fold change,[5]; stronger effect = lower value,0.944 (inactive)
same,fold change,[5]; [20],0.77
same,cell count,[5]; [21],10400
same,cell count,[5]; [22],11000
same,outcome,[6],inactive
same,z-score,[7],0.4 (inactive)
c1ccc2c(N3CCNCC3)cccc2c1,period change,[1],0.19 h (inactive)
same,inhibition,[2],-1% (inactive)
same,fluorescence ratio (interference),[3],1 (inactive)
same,remaining activity,[4],77.2% (inactive)
same,fold change,[5]; stronger effect = lower value,0.966 (inactive)
same,fold change,[5]; [20],1.06
same,cell count,[5]; [21],8750
same,cell count,[5]; [22],9060
same,outcome,[6],inactive
same,z-score,[7],-0.255 (inactive)
